Screens as filed in PubChem BioAssay.
An excerpt weighted towards active compounds, which were near 27% of everything screened.
CYP2C19 activ: human CYP2C19 activators, primary screen, biochemical, luminescence | Cytochrome P450 2C19 (Homo sapiens), P33261 | recombinant CYP2C19, luciferin-H EGE luminescence; hits give high values; 0 = fully inhibited enzyme, 1 = untreated enzyme | activation factor at 5 µM | 96,000 tested, under 10 active | AID 1025, 2008;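 active = activation factor of at least 2 at 5 µM in the primary screen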
CYP2C9 inh: blockers of cytochrome P450 2C9 activity – biochemical, luminescence, ADME assay, primary screen; P11712; CYP2C9 Supersomes, luciferin-H conversion; inhibition, % at 5 µM; 96,000 tested, 20% active; AID 777, 2007;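 active = blocking of liver enzyme CYP2C9 beyond about 50% at 5 µM, limit read from the data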
CYP2C19 inh: blockers of cytochrome P450 2C19 activity – biochemical, luminescence, ADME assay, primary screen. CYP2C19 Supersomes, luciferin-H EGE luminescence, 30 min. inhibition, % at 5 µM. 96,000 tested, 21% active;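 active = CYP2C19 inhibition above a set limit at 5 µM in the primary screen, cut at about 50% in these data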
EphB4 antag: EphB4-ephrin-B2 interaction antagonists, primary screen, biochemical, TNYL-RAW peptide probe, fluorescence polarization; Ephrin type-B receptor 4 (Homo sapiens), P54760; EphB4 LBD / TNYL-RAW-Alexa532 peptide; inhibition, % at 7 µM; 97,000 tested, 0.15% active;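 active = inhibition above the screen-wide mean inhibition plus 3 SD, cut at about 15% in these data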
Target sequence (P54760 whole entry, looked up, the tested form may be a part): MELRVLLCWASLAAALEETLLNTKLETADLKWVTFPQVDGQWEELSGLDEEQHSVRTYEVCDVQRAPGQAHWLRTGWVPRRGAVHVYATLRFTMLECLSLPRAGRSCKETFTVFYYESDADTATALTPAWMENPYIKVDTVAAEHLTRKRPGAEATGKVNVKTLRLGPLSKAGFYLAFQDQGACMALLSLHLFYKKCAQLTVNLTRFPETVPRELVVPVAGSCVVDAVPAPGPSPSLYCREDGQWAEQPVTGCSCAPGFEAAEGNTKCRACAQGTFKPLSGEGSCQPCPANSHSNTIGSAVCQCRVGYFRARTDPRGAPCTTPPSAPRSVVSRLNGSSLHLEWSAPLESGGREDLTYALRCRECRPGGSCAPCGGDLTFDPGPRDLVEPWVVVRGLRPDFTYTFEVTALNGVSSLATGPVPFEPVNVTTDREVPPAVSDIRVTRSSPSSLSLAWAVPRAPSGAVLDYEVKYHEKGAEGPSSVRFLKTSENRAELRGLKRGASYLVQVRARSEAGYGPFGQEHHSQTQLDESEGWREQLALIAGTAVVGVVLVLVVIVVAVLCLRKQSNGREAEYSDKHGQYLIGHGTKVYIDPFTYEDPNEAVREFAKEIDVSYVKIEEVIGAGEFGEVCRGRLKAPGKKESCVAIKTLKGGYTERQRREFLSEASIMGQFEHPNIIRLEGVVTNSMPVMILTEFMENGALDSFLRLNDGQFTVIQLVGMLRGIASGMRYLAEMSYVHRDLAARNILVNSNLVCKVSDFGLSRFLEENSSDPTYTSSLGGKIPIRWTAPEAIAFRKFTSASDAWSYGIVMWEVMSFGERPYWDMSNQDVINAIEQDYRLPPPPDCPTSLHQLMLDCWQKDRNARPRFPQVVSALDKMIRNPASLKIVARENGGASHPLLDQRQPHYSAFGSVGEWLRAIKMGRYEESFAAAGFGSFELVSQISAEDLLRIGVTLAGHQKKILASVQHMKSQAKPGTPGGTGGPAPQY
CYP2C9 activ: human CYP2C9 activators, primary screen, biochemical, luminescence; Cytochrome P450 2C9 (Homo sapiens), P11712; 96,000 tested, 1.4% active; recombinant CYP2C9, luciferin-H conversion; hits give high values; factor 1 = untreated enzyme, 0 = blocked; activation factor at 5 µM;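 active = activation factor of 2 or more for CYP2C9 at a 5 µM dose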
Each line names hits and unclear results; the compound was inactive in the other large screens.

NC(=O)CCS(=O)(=O)c1ccccc1	none
c1coc(Cn2nnnc2CN2CCN(C3CCCCC3)CC2)c1	none (no result: EphB4 antag)
COc1ccc2nc(NC(=O)CN(C)S(=O)(=O)c3cccs3)sc2c1	CYP2C9 inh 61.6, CYP2C19 inh 79.8
CC(=O)Nc1nc(N2C(=O)c3ccccc3C2=O)n(-c2ccccc2)n1	none
COc1ccc(N2CCN(C(=O)CC(NC(N)=O)c3cccc(Oc4ccccc4)c3)CC2)cc1 (stereo not given)	CYP2C19 inh 63.5
O=C(c1ccc2c(c1)OCO2)N1CCN(c2ccccc2F)CC1	CYP2C9 inh 53.2, CYP2C19 inh 82.7
O=C(Nc1ccccc1N1CCN(C(=O)c2ccc(Cl)cc2)CC1)c1ccc2c(c1)OCO2	CYP2C9 inh 83.9, CYP2C19 inh 89.9
COc1ccc(-c2nnc3n2N=C(C)CS3)cc1OC	none
N#CC(C(=O)Nc1cccc(Cl)c1)=C1Nc2ccccc2N1	none
O=C(Cn1c(=O)n(CC2CCCO2)c(=O)c2ccccc21)N1CCN(c2ccccc2)CC1 (stereo not given)	none
COc1ccc(-c2nc3n(c(=O)c2C#N)CCCS3)cc1	none
O=C(NNC1=NCCCCC1)c1ccccc1	none
O=C(NCC(=O)N(CCc1ccccc1)C(C(=O)NC1CCCC1)c1cccnc1)c1ccco1 (stereo not given)	CYP2C9 inh 52, CYP2C19 inh 54
COc1ccccc1CC(=O)Nc1ccccc1O	CYP2C19 inh 62, CYP2C9 activ 3.5
CCOC(=O)C1CCN(C(=O)C2CCN(S(=O)(=O)c3cccc4cccnc34)CC2)CC1	CYP2C9 activ 2.3
O=C(c1ccccc1)c1ccc(OCCCN2CCCCC2)cc1	none
CC(=O)N1N=C(c2cccc(Cl)c2)OC1c1ccc(C(C)C)cc1 (stereo not given)	CYP2C9 inh 88, CYP2C19 inh 83
c1ccc(Cn2nnnc2CN2CCN(Cc3ccc4c(c3)OCO4)CC2)cc1	none
COc1ccc(Br)cc1-c1nc(C)c(C(C)=O)n1O	none
COc1ccc2c(c1OC)C(=O)OC2CC(=O)O (stereo not given)	none
CCOC(=O)CSc1nnc(Cc2cc(=O)[nH]c(=O)[nH]2)n1-c1ccc(Cl)cc1	none
Cn1c(=O)[nH]c(=O)c2c1nc(N1CCCCCC1)n2CCCSc1nc2ccccc2o1	CYP2C9 inh 82.7, CYP2C19 inh 65.5
CC1CC(C)CN(C(=O)c2ccncc2)C1 (stereo not given)	none
CCOc1ccc2nc(NC(=O)C(NS(=O)(=O)c3cccc4nsnc34)C(C)C)sc2c1 (stereo not given)	CYP2C19 inh 70
COc1ccc(-c2cc(C(=O)OCC(=O)N(C)C)c3ccccc3n2)cc1	CYP2C9 inh 72, CYP2C19 inh 88
COc1ccc(N(Cc2ccccc2)S(=O)(=O)c2cccc(C(=O)NC3=NCCS3)c2)cc1	CYP2C9 inh 97.3, CYP2C19 inh 71.3
COc1ccc(C2C(=O)N(C3CCCCC3)CC(=O)N2CCc2ccccc2)cc1OC (stereo not given)	none
O=C(Cn1cccc1C(=O)c1ccccc1)NCCN1CCCCCC1	none
CC1Cc2ccccc2N1C(=O)COC(=O)c1cccnc1Cl (stereo not given)	CYP2C19 inh 53.1
N#Cc1ccccc1NCc1ccccc1	none
CCOC(=O)c1c(-c2cccs2)csc1NC(=O)CN1CC(C)OC(C)C1 (stereo not given)	CYP2C9 inh 69
CCC(=O)Nc1cccc(C(=O)c2ccccc2)c1	CYP2C19 inh 77
C=CCn1c(SCC(=O)c2ccccc2)nnc1-c1ccc2c(c1)OCO2	CYP2C19 inh 77
O=C(Cn1c(-c2cncs2)nc2ccccc21)NCCc1ccccc1	CYP2C9 inh 52.9, CYP2C19 inh 90.9
COc1ccc(N(C)C(=O)CCS(=O)(=O)c2cccc3nonc23)c(OC)c1	CYP2C19 inh 64
CCN(CC)S(=O)(=O)c1cccc(-c2nnc(SCc3ncc(-c4ccccc4)o3)n2C)c1	CYP2C9 inh 51
